Out of some 310,000 compounds screened, about 410 (0.13%) were called active. Roughly 2% stayed inconclusive and do not appear here. The rule behind the calls is not given here. These entries were drawn from the full list. Entries with a potency or affinity are not part of this list.
Test: inhibition of RSV-induced cytopathic effect – HEp-2 cells, primary 10 µM value included (AID 2391)
Details: at 10 µM, stronger effect = higher value

CPE inhibition, inactive:
CCOC(=O)Cc1c(C)c2ccc(N(CC)CC)cc2oc1=O 57.9%
Cc1cc(OC(C(=O)O)c2ccccc2)c2c(C)c(Cc3ccccc3)c(=O)oc2c1 (stereo not drawn) 11.6%
Cc1coc2c1c(C)cc1oc(=O)c(Cc3ccccc3)c(C)c12 1.6%
Cc1cc(O)c2c(C)c(CC(=O)N3CCN(C(=O)C4COc5ccccc5O4)CC3)c(=O)oc2c1 (stereo not drawn) 6.34%
COC(=O)Cc1c(C)c2c(O)cc(C)cc2oc1=O 6.65%
Cc1c(CC(=O)N2CCN(C(=O)C3COc4ccccc4O3)CC2)c(=O)oc2cc(O)ccc12 (stereo not drawn) 0.83%
C=CCN(CC(=O)Nc1c(C)cccc1CC)C(=O)SCCC 0.77%
Cc1[nH]c(C)c(S(=O)(=O)Nc2ccc(OC(F)(F)F)cc2)c1C(=O)N1CCCCC1 1.31%
C#CCOc1nc2c(c(=O)n(C)c(=O)n2C)n1Cc1ccccc1 6.97%
CCc1ccc(-c2cc(C(=O)N3N=C(C(F)F)CC3(O)C(F)F)c3ccccc3n2)cc1 (stereo not drawn) -3.61%
CC1c2cc3c(cc2CCN1C(=O)c1cccc(F)c1)OCCCO3 (stereo not drawn) 2.63%
CCCCc1ncc(CN2CCC(n3nccc3NC(=O)c3ccccc3Cl)CC2)[nH]1 0.19%
O=C(O)c1cc(-c2ccc(/C=C3\NC(=O)N(c4ccccc4)C3=O)o2)ccc1Cl 4.99%
Cc1ccc(N2NC(=O)/C(=C/c3ccc(-c4ccc(Cl)c(C(=O)O)c4)o3)C2=O)cc1 0.38%
Cc1cccnc1NC(=O)c1ccc(OCc2c(C)noc2C)cc1 1.6%
CCOc1ncccc1C(=O)Nc1nc(C(C)(C)C)cs1 0.68%
CC(C)(C)c1csc(NC(=O)c2cccnc2Cl)n1 1.36%
COc1ccc(CC2(CO)CCN(Cc3ccc(OC(F)(F)F)cc3)CC2)cc1 13.9%
COc1ccccc1NC(=O)Nc1nc(CC(=O)Nc2ccc(OC)c(OC)c2)cs1 -1.37%
Cc1cc(OCc2cc(C(=O)N(C)CCOc3ccccc3)no2)cc(C)c1Cl 13.7%
O=C(NCc1ccccc1Cl)C1CCCN(S(=O)(=O)c2cccc3nonc23)C1 (stereo not drawn) 0.66%
O=C(NCc1ccc(Cl)cc1)C1CCN(S(=O)(=O)c2cccc3nonc23)CC1 5.35%
COc1ccc(CNC(=O)C2CCN(S(=O)(=O)c3cccc4nonc34)CC2)cc1 0.73%
COc1ccccc1CNC(=O)C1CCCN(S(=O)(=O)c2cccc3nonc23)C1 (stereo not drawn) 0.88%
O=C(NNC(=O)C12CC3CC(CC(C3)C1)C2)c1ccccn1 1.78%
C/C(CC(=O)Nc1cc(C)ccn1)=N\NC(=O)C(=O)NC(C)C -0.96%
CC(=O)C1[C@H](N(C)C)CC2C3CC=C4CC(O)CC[C@]4(C)C3CC[C@@]21C (stereo partly drawn) 0.54%
CC12CCC(O)CC1=CCC1C2CCC2(C)C1CCC21CCC(=O)O1 (stereo not drawn) 7.71%
CCN(CC)S(=O)(=O)c1ccc(N2C(=O)CC2(/C=C/c2ccccc2)C(=O)NC2CCCC2)cc1 (stereo not drawn) 4.54%
Cc1c(Cl)ccc2c(C(=O)NCCCn3nccc3C)cc(-c3ccccn3)nc12 13.8%
Cc1nnc(NC(=O)CSc2ccc(-c3cccnc3)nn2)s1 2.73%
Cn1c(COc2nnc(-c3ccc(Cl)cc3)c3ccccc23)nc2ccccc21 5.55%
Cc1nnc(OCc2nc3ccccc3n2C)c2ccccc12 6.77%
CCC(CC)c1nnc(NC(=O)c2c(C)nn(Cc3ccccc3Cl)c2C)s1 10.8%
CC(=O)Nc1ccc(NC(=O)c2c(C)nn(Cc3ccccc3Cl)c2C)cc1 1.12%
COc1ccc(-c2nc(N=Nc3ccc(O)cc3)n[nH]2)cc1 9.37%
CN(C)S(=O)(=O)c1cc(NC(=O)CN2CCN(c3ccc(O)cc3)CC2)ccc1Cl 0.75%
OC1CCN(c2cc(-c3ccccc3)nc3cc(-c4ccc(F)cc4)nn23)CC1 5.15%
COc1cccc(-c2cc3nc(-c4ccccc4)cc(N4CCCC(O)C4)n3n2)c1 (stereo not drawn) 14.1%
C=CCOC(=O)C(C#N)c1nc2ccccc2nc1N1CCN(c2ccccc2OC)CC1 (stereo not drawn) 0.49%
CC(=O)Nc1ccc2[nH]ccc2c1 -0.73%
C/C(=N\O)c1ccc2[nH]ccc2c1 5.17%
COc1ccc(OC)c(NC(=O)c2cccc(S(=O)(=O)N(Cc3ccccc3)c3ccccc3OC)c2)c1 2.42%
Cc1nc2ccc(N=NC3=C(O)CC(C)(C)CC3=O)cc2s1 2.75%
COc1ccccc1OCCn1cc(C=O)c2ccccc21 -0.05%
COC(=O)C(Cc1c[nH]c2ccccc12)NC(=O)c1cccs1 (stereo not drawn) 1.21%
O=C(Nc1ccc(F)c([N+](=O)[O-])c1)c1cccs1 4.17%
O=C(NC(Cc1c[nH]c2ccccc12)C(=O)N/N=C/c1cccc2ccccc12)c1cccs1 (stereo not drawn) 18.5%
O=C(NC(Cc1c[nH]c2ccccc12)C(=O)N1CCOCC1)c1cccs1 (stereo not drawn) -0.02%
O=C(NC(Cc1c[nH]c2ccccc12)C(=O)O)c1cccs1 (stereo not drawn) -1.85%
O=C(NC(Cc1c[nH]c2ccccc12)C(=O)N/N=C/c1ccc(Br)cc1)c1cccs1 (stereo not drawn) -2.58%
CC1(C)CC(=O)c2cc(C(=O)NC3CCSC3=O)c(=O)n(-c3ccc(Cl)cc3)c2C1 (stereo not drawn) 0.72%
O=S(=O)(Nc1ccccc1)c1cccc2nsnc12 1.2%
CCc1ccc(N2CC(C(=O)OCC(=O)NNC(=O)c3ccccc3)CC2=O)cc1 (stereo not drawn) 1.46%
COc1cccc(NC(=O)C(NCC(C)(C)CN(C)C)c2ccccc2)c1 (stereo not drawn) 1.08%
CC1(C)Cc2cccc(C(=O)Nc3ccc(Cl)cc3)c2O1 13.1%
CC1CCN(C(=O)COC(=O)Cc2c[nH]c3ccccc23)CC1 -0.07%
CCOC(=O)N1CCc2c(sc3c2c(=O)n(-c2ccc(CC)cc2)c(=O)n3CC(=O)NCC2CCCO2)C1 (stereo not drawn) -1.83%
COc1cc([N+](=O)[O-])cc(/C=N/NC(=O)C(C)Nc2cccc3ccccc23)c1O (stereo not drawn) 7.79%
O=C(CNc1cccc2ccccc12)N/N=C/c1ccc([N+](=O)[O-])cc1 0.72%
Cc1cccnc1NC(=S)Nc1ccc(F)cc1F 1.49%
COC(=O)[C@@H]1[C@@H](C)N(Cc2ccccc2)C(=O)N[C@H]1c1cccc(C(F)(F)F)c1 3.75%
Cc1cc2nc3n(c2cc1C)CCCN3 5.29%
CCOC(=O)c1cc(-c2ccccc2)sc1NC(=O)C(C)(C)C 0.09%
O=C(Nc1sc(-c2ccccc2)cc1C(=O)O)c1ccccc1 7.6%
COc1ccc(-c2cc(-c3ccc(C)cc3)nc(SCc3nnc(-c4ccccc4)o3)c2C#N)cc1OC 2.51%
Cc1ccc(OCCOC(=O)c2cccc(S(=O)(=O)N3CC(C)OC(C)C3)c2)cc1 (stereo not drawn) 3.28%
COc1cccc(-n2c(C)cc(/C=C3/C(=N)N4C(=NC3=O)SN=C4S(C)(=O)=O)c2C)c1 16.5%
COc1ccc(OC)c(-n2c(C)cc(/C=C3\C(=N)N4N=C(CC(=O)N5CCOCC5)SC4=NC3=O)c2C)c1 17%
COc1ccc(-n2c(C)cc(/C=C3\C(=N)N4N=C(CC(=O)N5CCOCC5)SC4=NC3=O)c2C)cc1 3.44%
Cc1cc(/C=C2/C(=N)N3C(=NC2=O)SN=C3S(C)(=O)=O)c(C)n1-c1ccc(F)cc1 7.04%
Cc1cc(/C=C2\C(=N)N3N=C(CC(=O)N4CCOCC4)SC3=NC2=O)c(C)n1-c1ccccc1 7.24%
COc1ccc(/C=C2\C(=N)N3N=C(CC(=O)N4CCOCC4)SC3=NC2=O)cc1 -0.02%
CCC1=NN2C(=N)/C(=C\c3cccn3-c3ccc(OC)cc3)C(=O)N=C2S1 5.71%
O=C(N/N=C/c1ccc(Cl)cc1)C(=O)N1CCCCCC1 -0.12%
O=C(NCc1ccco1)/C(=C\c1cccs1)NC(=O)c1ccco1 -0.55%
Nc1nc(N2CCCCC2)nc(N2CCCCC2)n1 0.85%
NS(=O)(=O)c1ccc(CNS(=O)(=O)c2ccc3c(c2)OCCO3)cc1 2.01%
Cc1cc(=O)oc2cc(NC(=O)c3cccc(F)c3)ccc12 4.53%
Clc1ccc(-n2c(SCc3nc4ccccc4[nH]3)nnc2-c2ccncc2)cc1 0.34%
CC(=O)NC(c1ccc(F)cc1)c1cccnc1 (stereo not drawn) 1.45%
CCc1nc(SCC(=O)c2cccc([N+](=O)[O-])c2)n[nH]1 1.44%
CCN1C(=O)N[C@H](c2ccc(Br)cc2)C(C(=O)OC)=C1C 0.05%
COC(=O)C1=C(C)N(Cc2ccccc2)C(=O)N[C@H]1c1cccc(F)c1 3.4%
CCN1C(=O)N[C@@H](c2ccc(Br)cc2)C(C(=O)OC)=C1C 5.67%
COC(=O)C1=C(C)N(Cc2ccccc2)C(=S)N[C@H]1c1ccccc1 14.1%
CC(=O)C1=C(C)N(Cc2ccccc2)C(=O)N[C@@H]1c1cccc(C(F)(F)F)c1 0.41%
CC(=O)C1=C(C)N(Cc2ccccc2)C(=O)N[C@H]1c1cccc(C(F)(F)F)c1 4.45%
